In PubChem BioAssay AID1159580 (chemical genetic matrix, 2015):
Values joined by “and” are separate entries in the source; they are usually repeats but may differ in a detail not shown here. Equal values may be shown once. Screen size: about 5,500 compounds; about 2,000 (36%) were called active. About 18% were inconclusive and are not listed. Rule as the data show it: active = normalized growth mostly below about 0.91 (no sharp cut-off); inconclusive = no clear call, values can overlap the other calls; inactive = mostly above about 0.92. The list shows a part of the results.

Test: chemical genetic growth profiling, strain panel (AID 1159580);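 also: tested at 20 µM; growth read once vehicle control cultures reached saturation at 30 °C; 1 = growth at the plate median or of vehicle wells; lower values mean less growth of the strain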
Settings: S. cerevisiae deletion strains, growth OD

Measured: normalized growth

NC(=O)c1ccc([N+](=O)[O-])cc1Cl
inactive: locus YAL013W, strain DEP1, hits give low values 0.983 | locus YAL021C, strain ccr4, hits give low values 0.97 | locus YAL026C, strain drs2, hits give low values 0.968 | locus YAL030W, strain snc1, hits give low values 0.997 | locus YBL061C, strain skt5, hits give low values 0.983 | locus YBR009C, strain hhf1, hits give low values 0.953 | locus YBR021W, strain FUR4, hits give low values 1.02 | locus YBR023C, strain chs3, hits give low values 0.985 | locus YBR171W, strain sec66, hits give low values 0.981 | locus YBR229C, strain ROT2, hits give low values 0.95 | locus YBR231C, strain swc5, hits give low values 1.01 | locus YBR279W, strain paf1, hits give low values 0.988 | locus YCL011C, strain gbp2, hits give low values 0.929 | locus YCL016C, strain dcc1, hits give low values 0.951 | locus YCL029C, strain bik1, hits give low values 0.977 | locus YCL069W, strain vba3, hits give low values 0.984 | locus YCR088W, strain abp1, hits give low values 0.994 | locus YDL005C, strain med2, hits give low values 0.985 | locus YDL035C, strain GPR1, hits give low values 0.98 | locus YDL040C, strain nat1, hits give low values 0.992 | locus YDL074C, strain BRE1, hits give low values 0.956 | locus YDL101C, strain DUN1, hits give low values 0.943 | locus YDL134C, strain PPH21, hits give low values 0.982 | locus YDL185W, strain tfp1, hits give low values 0.981 | locus YDL192W, strain arf1, hits give low values 0.982 | locus YDR001C, strain nth1, hits give low values 0.965 | locus YDR069C, strain doa4, hits give low values 0.971 | locus YDR101C, strain arx1, hits give low values 0.991 | locus YDR137W, strain rgp1, hits give low values 0.929 | locus YDR150W, strain NUM1, hits give low values 0.965 | locus YDR159W, strain sac3, hits give low values 0.931 | locus YDR162C, strain NBP2, hits give low values 0.945 | locus YDR195W, strain ref2 1.02 | locus YDR297W, strain sur2, hits give low values 0.978 | locus YDR318W, strain mcm21, hits give low values 0.995 | locus YDR334W, strain swr1, hits give low values 0.979 | locus YDR335W, strain msn5, hits give low values 0.981 | locus YDR388W, hits give low values 0.984 | locus YDR392W, strain spt3, hits give low values 0.942 | locus YDR502C, strain sam2, hits give low values 0.973 | locus YEL003W, strain gim4, hits give low values 1.01 | locus YEL037C, strain rad23, hits give low values 0.983 | locus YEL061C, strain CIN8 (second series), hits give low values 0.979 | locus YEL061C, strain CIN8, hits give low values 0.976 | locus YER015W, strain faa2, hits give low values 0.988 | locus YER016W, strain bim1, hits give low values 0.969 | locus YER110C, hits give low values 0.978 | locus YER111C, strain swi4, hits give low values 0.988 | locus YER155C, strain BEM2 (second series), hits give low values 1.05 | locus YER155C, strain BEM2, hits give low values 0.984 | locus YER167W, strain BCK2, hits give low values 0.978 | locus YFR010W, strain ubp6, hits give low values 0.975 | locus YGL078C, strain dbp3, hits give low values 0.965 | locus YGL086W, strain mad1, hits give low values 0.998 | locus YGL167C, strain pmr1, hits give low values 0.978 | locus YGL173C, strain kem1, hits give low values 0.99 | locus YGL227W, strain vid30, hits give low values 0.991 | locus YGL240W, strain doc1, hits give low values 0.995 | locus YGL248W, strain PDE1, hits give low values 0.973 | locus YGL253W, strain hxk2, hits give low values 0.971 | locus YGR078C, strain PAC10, hits give low values 0.979 | locus YGR135W, strain pre9, hits give low values 0.971 | locus YGR229C, strain SMI1, hits give low values 0.974 | locus YGR252W, strain gcn5, hits give low values 1 | locus YHR013C, strain ard1, hits give low values 0.936 | locus YHR027C, strain rpn1, hits give low values 0.968 | locus YHR030C, strain SLT2, hits give low values 0.985 and 0.977 | locus YHR079C, strain IRE1 (second series), hits give low values 0.977 | locus YHR079C, strain IRE1, hits give low values 0.974 | locus YHR094C, strain hxt1, hits give low values 0.989 | locus YHR129C, strain ARP1, hits give low values 0.997 | locus YHR142W, strain chs7, hits give low values 0.982 | locus YHR200W, strain rpn10, hits give low values 0.981 | locus YIL066C, strain RNR3, hits give low values 0.976 | locus YIL073C, strain SPO22, hits give low values 0.95 | locus YIL125W, strain kgd1, hits give low values 0.989 | locus YIR030C, strain dcg1, hits give low values 0.972 | locus YJL092W, strain hpr5, hits give low values 0.988 | locus YJL095W, strain BCK1 (second series), hits give low values 0.969 | locus YJL095W, strain BCK1, hits give low values 0.995 and 0.957 | locus YJL115W, strain asf1, hits give low values 0.986 | locus YJL129C, strain trk1, hits give low values 1.02 | locus YJL134W, strain LCB3, hits give low values 0.975 | locus YJL154C, strain vps35, hits give low values 0.98 | locus YJL164C, strain tpk1, hits give low values 0.933 | locus YJL166W, strain qcr8, hits give low values 1.01 | locus YJL168C, strain set2, hits give low values 0.982 | locus YJL187C, strain SWE1 (second series), hits give low values 0.972 | locus YJR043C, strain POL32, hits give low values 0.993 | locus YJR066W, strain TOR1, hits give low values 0.944 | locus YJR075W, strain HOC1, hits give low values 0.969
